Test results taken from PubChem BioAssay (Tox21).
“And” between values parts separate entries of the source, which are not always exact repeats. Equal entries are not always repeated. Inconclusive results are not listed. Entries that show only a call come without a potency. Values without a mark were called inactive. The source made the active and inactive calls. The call rests on the fitted dose curve; in most records, active means well fitted activation curve with a large enough effect in the repeat runs; inconclusive means weak or mixed curves; inactive means no such curve, though single readings can be large or run the other way. Starred links: 1 amine or outer side, 2 acyl side, 3 side chain; linkers in the order of their positions; H or OH if unused. Positions of bridges follow the written chain, without caps; N, C: chain ends. Non-standard residues stand in square brackets, D forms with d. Residues, ends and D or L forms follow the SMILES beside them. Chains are numbered I, II in the order given. Actinocin(9to1) = Cc1c2oc3c(C)ccc(C(=O)[*:1])c3nc-2c(C(=O)[*:2])c(N)c1=O; NMeV = CN[C@H](C(=O)O)C(C)C; Sar = CNCC(=O)O

assay: qHTS assay for small molecules that induce genotoxicity in human embryonic kidney cells expressing luciferase-tagged ATAD5 (AID 651632); settings: HEK293T ATAD5-luciferase induction, 16 h; series mostly up to 83.3 µM; activation: at the top concentration; further: nearly all actives have a fitted effect of over 15% in size
Source text: U.S. Tox21 Program National Center for Advancing Translational Sciences [NCATS] NIH Chemical Genomics Center [NCGC] U.S. Environmental Protection Agency [EPA] National Institutes of Environmental Health Sciences [NIEHS] National Toxicology Program [NTP] U.S. Food and Drug Administration [FDA] Tox21 Assay Overview: As cancer cells divide rapidly and during every cell division they need to duplicate their genome by DNA replication. The failure to do so results in the cancer cell death. Based on this concept, many chemotherapeutic agents were developed but have limitations such as low efficacy and severe side effects etc. A new cell based assay was developed to find the compounds that effectively block DNA replication either by directly damaging DNA or by inhibiting other cellular mechanisms. Enhanced Level of Genome Instability Gene 1 (ELG1; human ATAD5) protein levels increase in response to various types of DNA damage. Using a luciferase reporter-gene tagged with ATAD5, a cell-based assay [developed by Kyungjae Myung, NHGRI, NIH] was used to measure the induction of ATAD5 in human embryonic kidney cells (HEK293T). So, increase in luciferase activity can be used to identify the compounds that cause genetic stress.
Tox21 Assay Protocol Summary: For genotoxicity screening, 2,000 cells in 5 uL/well were dispensed into white, solid-bottom 1536-well plates using a Multidrop Combi (Thermo Scientific) dispenser. Following transfer of 23 nL compound or DMSO vehicle by a pin tool, the plates were incubated 16 hr at 37C and 5% CO2. 5 ul Amplite (AAT Bioquest, Inc.) was then added to each plate and following 30 min incubation at room temperature, luciferase activity was quantified on a ViewLux CCD-based plate reader.
Potency means the concentration at half of the fitted maximal effect.

SMILES	activation	Potency
CCC[C@H](N[C@@H](C)C(=O)N1[C@H](C(=O)O)C[C@@H]2CCCC[C@@H]21)C(=O)OCC	3.1%	
CCCCOCCOC(=O)c1ccccc1C(=O)OCCOCCCC		inactive
Nc1nc2ccccc2[nH]1		inactive
NNCCc1ccccc1	1.42%	
c1cc(C(c2ccc(OCC3CO3)cc2)C(c2ccc(OCC3CO3)cc2)c2ccc(OCC3CO3)cc2)ccc1OCC1CO1 (stereo not given)	3.21%	
Cc1c2oc3c(C)ccc(C(=O)N[C@@H]4C(=O)N[C@H](C(C)C)C(=O)N5CCC[C@H]5C(=O)N(C)CC(=O)N(C)[C@@H](C(C)C)C(=O)O[C@@H]4C)c3nc-2c(C(=O)N[C@@H]2C(=O)N[C@H](C(C)C)C(=O)N3CCC[C@H]3C(=O)N(C)CC(=O)N(C)[C@@H](C(C)C)C(=O)O[C@@H]2C)c(N)c1=O (I: T[dV]P[Sar][NMeV] / II: T[dV]P[Sar][NMeV]; ester I:1-I:C, II:1-II:C; linker I:N-II:N via Actinocin(9to1))	-5.3%	
c1ccc2cc3c(ccc4ccccc43)cc2c1		68.8 µM (active)
Cc1cc(C2(c3cc(C)c(O)cc3C)OS(=O)(=O)c3ccccc32)c(C)cc1O		inactive
Cc1ccnc2c1NC(=O)c1cccnc1N2C1CC1		inactive
CN1C(=O)c2ccc([N+](=O)[O-])cc2C1=O	2.47%	
Nc1nc(=S)c2[nH]cnc2[nH]1		inactive
O=Cc1ccc(Cl)cc1	1.8%	
CCN(CC)C(=O)Nc1ccc(OCC(O)CNC(C)(C)C)c(C(C)=O)c1 (stereo not given)	-6.4%	
Cc1cccc2n[nH]nc12		inactive
Cc1cc(OCCOCC[N+](C)(C)Cc2ccccc2)ccc1C(C)(C)CC(C)(C)C		inactive
Oc1ccc(Cl)cc1Cc1cc(Cl)ccc1O		inactive
CCC(CO)(CO)COCC(CC)(CO)CO	-2.05%	
CC(C)CCOCc1ccccc1	0.621%	
CC(=O)C1=C(C)[C@@H]2C[C@@]3(C1)[C@H](C)CC[C@H]3C2(C)C		inactive
c1cnc2cc3c(cc2n1)C1CNCC3C1	3.03% [at 95.3 µM]	

SMILES	activation	Potency
O=C1OC2(c3ccc(O)cc3Oc3cc(O)ccc32)c2ccccc21		inactive
CC(=O)N[C@@H](CS)C(=O)O		inactive
O=C(O)c1cn(-c2ccc(F)cc2)c2cc(N3CCNCC3)c(F)cc2c1=O	1.31%	
O=C1Nc2ccccc2C1(c1ccc(O)cc1)c1ccc(O)cc1	-7.1%	
CC[C@]1(O)C[C@@H]2CN(CCc3c([nH]c4ccccc34)[C@@](C(=O)OC)(c3cc4c(cc3OC)N(C)[C@H]3[C@@](O)(C(=O)OC)[C@H](OC(C)=O)[C@]5(CC)C=CCN6CC[C@]43[C@@H]65)C2)C1		1.19 µM (active) and 266 nM (active)
CC(=O)CC(C)=O	1.6% [at 95.3 µM]	
CCCCCCC(O)CCCCCCCCCCC(=O)O (stereo not given)		inactive
O=C(O)CCc1ccccc1	3.42%	
CC(=O)O[C@]1(C(C)=O)CC[C@H]2[C@@H]3C[C@H](C)C4=CC(=O)CC[C@]4(C)[C@H]3CC[C@@]21C		inactive
CC(C)(C)c1ccccc1	-0.922%	
COC(=O)/C=C/c1ccccc1	1.84%	
Nc1cc(S(=O)(=O)O)cc2cc(S(=O)(=O)O)cc(O)c12		inactive
Oc1c(Cl)cc(Cl)c(Cl)c1Cc1c(O)c(Cl)cc(Cl)c1Cl		inactive
CC[C@@H](N)CO	-0.531% [at 95.3 µM]	
Cc1ccc(-c2cc(C(F)(F)F)nn2-c2ccc(S(N)(=O)=O)cc2)cc1		inactive
CCCCC(CC)COC(=O)CC(C(=O)OCC(CC)CCCC)S(=O)(=O)O (stereo not given)		inactive
O=C(Oc1ccccc1)c1ccccc1O		inactive
Clc1ccc2c(c1)C(N1CCNCC1)=Nc1ccccc1O2		inactive
COc1ccc(CCN(C)CCCC(C#N)(c2ccc(OC)c(OC)c2)C(C)C)cc1OC (stereo not given)		inactive
CCc1ccc(C(c2ccc(CC)cc2)C(Cl)Cl)cc1		inactive
